Results: PubChem BioAssay
Values joined by “and” are separate entries in the source; they are usually repeats but may differ in a detail not shown here. Equal entries are not always repeated. Results filed as inconclusive are left out. Active and inactive are the calls of the source.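 How the source made its calls, unless noted: active means normalized viability below 100% at a tested concentration; inactive means the rest.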

Columns and labels:
[1] = viability loss in pontine glioma line – cell-based, SU-DIPG-XVII, MIPE5.0, CellTiter-Glo, qHTS, dose response (AID 1347060; cut-off not given, nearly all actives have AC50 up to about 26 µM;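 further: cells exposed to compound for 48 hours before viability readout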); conditions: CellTiter-Glo ATP luminescence
[2] = viability loss in pontine glioma line – cell-based, JHH-DIPG-1, MIPE4.0, CellTiter-Glo, qHTS, dose response (AID 1347062; cut-off not given, nearly all actives have AC50 up to about 27 µM;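 further: cells exposed to compound for two days before readout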); conditions: JHH-DIPG-1 viability, CellTiter-Glo ATP luminescence
[3] = viability loss in pontine glioma line – cell-based, SU-DIPG-IV, MIPE4.0, CellTiter-Glo, qHTS, dose response (AID 1347063; cut-off not given, nearly all actives have AC50 up to about 30 µM;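 further: compound exposure lasted 48 hours before the viability readout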); conditions: CellTiter-Glo ATP luminescence
[4] = viability loss in pontine glioma line – cell-based, SU-DIPG-XIII, MIPE5.0, CellTiter-Glo, qHTS, dose response (AID 1347064; cut-off not given, nearly all actives have AC50 up to about 23 µM;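 further: cells exposed to compound for 48 hours before the viability read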); conditions: CellTiter-Glo ATP luminescence
[5] = viability loss in pontine glioma line – cell-based, SU-DIPG-XXV, MIPE5.0, CellTiter-Glo, qHTS, dose response (AID 1347065; cut-off not given, nearly all actives have AC50 up to about 26 µM;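 further: cells exposed to compound for 48 hours before ATP readout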); conditions: CellTiter-Glo ATP luminescence
[6] = JHH-DIPG-1 glioma cell viability, MIPE5.0 library, CellTiter-Glo luminescence, qHTS (AID 1347067; cut-off not given, nearly all actives have AC50 up to about 26 µM;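 further: cells exposed to compound for 48 hours before readout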); conditions: JHH-DIPG-1 glioma viability, CellTiter-Glo ATP luminescence
[7] = growth inhibition of DIPG cells – cell-based, MIPE5.0 library, qHTS (AID 1347068; cut-off not given, nearly all actives have IC50 up to about 30 µM;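 further: cells exposed to compound for 48 hours before viability readout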); conditions: SU-DIPG-XXV viability
[8] = viability loss with induced miR-34 in A549 – imaging, A549 dox-inducible miR-34, nuclei and caspase counts, primary screen (AID 1347080;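 active means compounds whose cell count with miR-34 switched on is under 0.7 times the count with it off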); conditions: A549 miR-34 inducible, Hoechst nuclei count, 48 h
[9] = compounds altering HSF1 focus formation in cells – imaging, Selleck Cancer Library (AID 1347162; in the data active means plate-normalised HSF1 focus index below about 0.46); conditions: human cells, HSF1 nuclear foci imaging, at 10 µM; SSMD: measured here: HSF1 foci SSMD mean; cell count: measured here: cell number; plate-normalised HSF1 focus index: stronger effect = lower value
[10] = MELAS cybrid and Rieske KO viability enhancers – cell-based, MELAS cybrids, Rieske KO mouse fibroblasts, CellTiter-Glo, primary screen (AID 1508586;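 active means mean z-score across replicates of 1.96 or higher in either the MELAS or the Rieske mutant cell line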;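 further: z relative to plate mean and SD of compound and empty wells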); conditions: low glucose
[11] = drug combination growth inhibition, ovarian cancer – cell-based, oncology-focused library, rucaparib conditional, profiling panel (AID 1508598); conditions: patient-derived ovarian cancer cells, CellTiter-Glo viability, 144 h, stronger effect = lower value
[12] = stronger effect = lower value, cell number ratio, induced over uninduced
[13] = measured here: relative caspase fold change +Dox/-Dox
[14] = measured here: total cells with miR-34 induction, stronger effect = lower value
[15] = measured here: total cells without miR-34 induction
[16] = MELAS cybrid survival, CellTiter-Glo 48 h, stronger effect = higher value
[17] = Rieske KO mouse fibroblast survival, CellTiter-Glo 72 h
[18] = at 0.000305 µM, OCI-C5x cells, with rucaparib 10 µM, 100% = cells with rucaparib alone
[19] = at 0.000305 µM, OCI-C5x cells, without rucaparib
[20] = at 0.000305 µM, OCI-P5x cells, with rucaparib 20 µM, 100% = cells with rucaparib alone
[21] = at 0.000305 µM, OCI-P5x cells, without rucaparib
[22] = at 0.00122 µM, OCI-C5x cells, with rucaparib 10 µM, 100% = cells with rucaparib alone
[23] = at 0.00122 µM, OCI-C5x cells, without rucaparib
[24] = at 0.00122 µM, OCI-P5x cells, with rucaparib 20 µM, 100% = cells with rucaparib alone
[25] = at 0.00122 µM, OCI-P5x cells, without rucaparib
[26] = at 0.00488 µM, OCI-C5x cells, with rucaparib 10 µM, 100% = cells with rucaparib alone
[27] = at 0.00488 µM, OCI-C5x cells, without rucaparib
[28] = at 0.00488 µM, OCI-P5x cells, with rucaparib 20 µM, 100% = cells with rucaparib alone
[29] = at 0.00488 µM, OCI-P5x cells, without rucaparib
[30] = at 0.0195 µM, OCI-C5x cells, with rucaparib 10 µM, 100% = cells with rucaparib alone
[31] = at 0.0195 µM, OCI-C5x cells, without rucaparib
[32] = at 0.0195 µM, OCI-P5x cells, with rucaparib 20 µM, 100% = cells with rucaparib alone
[33] = at 0.0195 µM, OCI-P5x cells, without rucaparib
[34] = at 0.0781 µM, OCI-C5x cells, with rucaparib 10 µM, 100% = cells with rucaparib alone
[35] = at 0.0781 µM, OCI-C5x cells, without rucaparib
[36] = at 0.0781 µM, OCI-P5x cells, with rucaparib 20 µM, 100% = cells with rucaparib alone
[37] = at 0.0781 µM, OCI-P5x cells, without rucaparib
[38] = at 0.313 µM, OCI-C5x cells, with rucaparib 10 µM, 100% = cells with rucaparib alone
[39] = at 0.313 µM, OCI-C5x cells, without rucaparib
[40] = at 0.313 µM, OCI-P5x cells, with rucaparib 20 µM, 100% = cells with rucaparib alone
[41] = at 0.313 µM, OCI-P5x cells, without rucaparib
[42] = at 1.25 µM, OCI-C5x cells, with rucaparib 10 µM, 100% = cells with rucaparib alone
[43] = at 1.25 µM, OCI-C5x cells, without rucaparib
[44] = at 1.25 µM, OCI-P5x cells, with rucaparib 20 µM, 100% = cells with rucaparib alone
[45] = at 1.25 µM, OCI-P5x cells, without rucaparib
[46] = at 5 µM, OCI-C5x cells, with rucaparib 10 µM, 100% = cells with rucaparib alone
[47] = at 5 µM, OCI-C5x cells, without rucaparib
[48] = at 5 µM, OCI-P5x cells, with rucaparib 20 µM, 100% = cells with rucaparib alone
[49] = at 5 µM, OCI-P5x cells, without rucaparib

SMILES: COc1ccc(S(=O)(=O)N(C(C)=O)c2ccccc2/C=C/c2cc[n+]([O-])cc2)cc1
- AC50 [1]: 1480 nM (active)
- AC50 [2]: 935 nM (active)
- AC50 [3]: 372 nM (active)
- AC50 [4]: 2630 nM (active)
- AC50 [5]: 1180 nM (active)
- AC50 [6]: 1860 nM (active)

SMILES: CCN(CC)CCCCNc1ncc2cc(-c3cc(OC)cc(OC)c3)c(NC(=O)NC(C)(C)C)nc2n1
- AC50 [1]: 468 nM (active)
- AC50 [2]: 26400 nM (active)
- AC50 [3]: 16600 nM (active)
- AC50 [4]: 372 nM (active)
- AC50 [5]: 372 nM (active)
- AC50 [6]: 16600 nM (active)
- IC50 [7]: 3320 nM (active)
- fold change [8, 12]: 0.886 (inactive) and 0.737 (inactive)
- fold change [8, 13]: 1.64 and 1.42
- cell count [8, 14]: 4880 and 4370
- cell count [8, 15]: 5500 and 5930
- SSMD [9]: -4.74
- cell count [9]: 7260
- plate-normalised HSF1 focus index [9]: 0.703 (inactive)
- z-score [10, 16]: -0.712 (inactive)
- z-score [10, 17]: 0.5
- viability [11, 18]: 117% (inactive)
- viability [11, 19]: 103% (inactive)
- viability [11, 20]: 96.8% (active)
- viability [11, 21]: 89.9% (active)
- viability [11, 22]: 105% (inactive)
- viability [11, 23]: 104% (inactive)
- viability [11, 24]: 105% (inactive)
- viability [11, 25]: 98.6% (active)
- viability [11, 26]: 118% (inactive)
- viability [11, 27]: 110% (inactive)
- viability [11, 28]: 104% (inactive)
- viability [11, 29]: 101% (inactive)
- viability [11, 30]: 118% (inactive)
- viability [11, 31]: 108% (inactive)
- viability [11, 32]: 109% (inactive)
- viability [11, 33]: 108% (inactive)
- viability [11, 34]: 120% (inactive)
- viability [11, 35]: 113% (inactive)
- viability [11, 36]: 113% (inactive)
- viability [11, 37]: 104% (inactive)
- viability [11, 38]: 120% (inactive)
- viability [11, 39]: 115% (inactive)
- viability [11, 40]: 105% (inactive)
- viability [11, 41]: 101% (inactive)
- viability [11, 42]: 140% (inactive)
- viability [11, 43]: 126% (inactive)
- viability [11, 44]: 100% (inactive)
- viability [11, 45]: 105% (inactive)
- viability [11, 46]: 140% (inactive)
- viability [11, 47]: 85.3% (active)
- viability [11, 48]: 74.6% (active)
- viability [11, 49]: 68.4% (active)

SMILES: NC1(c2ccc(-c3nc4ccn5c(=O)[nH]nc5c4cc3-c3ccccc3)cc2)CCC1
- AC50 [1]: 16600 nM (active)
- AC50 [2]: 23500 nM (active)
- AC50 [3]: 14800 nM (active)
- AC50 [4]: 6610 nM (active)
- AC50 [5]: 1860 nM (active)
- AC50 [6]: 6610 nM (active)
- IC50 [7]: 18600 nM (active)
- fold change [8, 12]: 0.999 (inactive)
- fold change [8, 13]: 1.72
- cell count [8, 14]: 4130
- cell count [8, 15]: 4140
- SSMD [9]: 3.02
- cell count [9]: 6650
- plate-normalised HSF1 focus index [9]: 1.19 (inactive)
- z-score [10, 16]: -0.154 (inactive)
- z-score [10, 17]: -0.0056
- viability [11, 18]: 119% (inactive)
- viability [11, 19]: 118% (inactive)
- viability [11, 20]: 117% (inactive)
- viability [11, 21]: 108% (inactive)
- viability [11, 22]: 119% (inactive)
- viability [11, 23]: 126% (inactive)
- viability [11, 24]: 102% (inactive)
- viability [11, 25]: 112% (inactive)
- viability [11, 26]: 111% (inactive)
- viability [11, 27]: 129% (inactive)
- viability [11, 28]: 103% (inactive)
- viability [11, 29]: 106% (inactive)
- viability [11, 30]: 110% (inactive)
- viability [11, 31]: 119% (inactive)
- viability [11, 32]: 100% (inactive)
- viability [11, 33]: 104% (inactive)
- viability [11, 34]: 119% (inactive)
- viability [11, 35]: 133% (inactive)
- viability [11, 36]: 98.1% (active)
- viability [11, 37]: 98.2% (active)
- viability [11, 38]: 131% (inactive)
- viability [11, 39]: 141% (inactive)
- viability [11, 40]: 90.4% (active)
- viability [11, 41]: 110% (inactive)
- viability [11, 42]: 107% (inactive)
- viability [11, 43]: 150% (inactive)
- viability [11, 44]: 88.6% (active)
- viability [11, 45]: 103% (inactive)
- viability [11, 46]: 134% (inactive)
- viability [11, 47]: 144% (inactive)
- viability [11, 48]: 104% (inactive)
- viability [11, 49]: 106% (inactive)
